Eight compounds from PubChem BioAssay (NCI) can be followed below.

Each structure is given as a SMILES string. Compounds without any hit were thinned out: in the full panel of roughly 83,000, 20% have a hit.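 Treatment: one concentration, 48 hours, 96-well format. Scoring: percent growth, with anything below 10 considered active.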 A number with no mark means an inactive call. Active and inactive are the calls of the source.

What all share (assay): NCI-60 one-dose screen, 48 h (100 = growth as untreated, 0 = no growth, -100 = all killed)
The subject of test [1] is HCT-15 colon. The following applies: 10 µM unless noted.
The test system of test [2] is HT29 colon. The following applies: 10 µM unless noted.
Test [3] relates to SNB-75 CNS. The following applies: 10 µM unless noted.
Test [4] concerns SNB-19 CNS. The settings on record: 10 µM unless noted.
Test [5] concerns U251 CNS. The following applies: 10 µM unless noted.
The subject of test [6] is PC-3 prostate. The settings on record: 10 µM unless noted.
For test [7], the system named is SK-MEL-5 melanoma. The settings on record: 10 µM unless noted.
For test [8], the system named is UACC-62 melanoma. The following applies: 10 µM unless noted.
Test [9] deals with LOX IMVI melanoma. The settings on record: 10 µM unless noted.
In test [10] the test system is EKVX NSCLC. The settings on record: 10 µM unless noted.
Test [11] relates to SN12C renal. The settings on record: 10 µM unless noted.
In test [12] the test system is UO-31 renal. The settings on record: 10 µM unless noted.
For test [13], the system named is TK-10 renal. The following applies: 10 µM unless noted.
Test [14] deals with ACHN renal. The settings on record: 10 µM unless noted.
The subject of test [15] is CAKI-1 renal. The settings on record: 10 µM.
Test [16] has as its system A498 renal. The settings on record: 10 µM unless noted.
The subject of test [17] is CCRF-CEM leukemia. The settings on record: 10 µM unless noted.
The subject of test [18] is SK-MEL-2 melanoma. The settings on record: 10 µM unless noted.
For test [19], the system named is MOLT-4 leukemia. The settings on record: 10 µM unless noted.
Test [20] relates to SK-MEL-28 melanoma. The following applies: 10 µM unless noted.

For the compound `CS(=O)(=O)c1nccc(-c2c(-c3ccc(F)c(OCCc4ccccc4)c3)nc3sccn23)n1`, the growth is 83.1% in test [1]; 91.3% in test [2]; 108% in test [3]; 81.7% in test [4]; 105% in test [5]; 41.7% in test [6]. Moreover, the growth in test [7] was 98%; in test [8], 83.9%; in [9] it was 75.2%; in test [10], 59.5%; in [11] it was 83.7%; in test [12], 85.5%. Also, the growth in [13] was 100%; in test [14], 90%; in test [15], 84%; in test [16] it was 90.4%; in test [17] it was 84.2%.

Consider `COc1ccc(Cn2cc3c(c2-c2cc(OC)c(OC)c(OC)c2)CCCc2cnoc2-3)cc1`, for which the growth in [1] is 20.1%; in [2] it was 14.7%; in [3], -17.6% (active); in [4], 23.1%; in test [5], 28.6%; in test [6], 44.4%. In addition, the growth in test [7] is 21.6%; in test [8], 33.9%; in test [9], 35.8%; in [18], 54.9%; in [10], 40.2%; in test [11], 36.3%. For the same compound, the growth in test [12] is 30.7%; in [13], 67.5%; in [14] it was 36.3%; in test [15] it was 19.6%; in [17] it was 15.8%; in test [19], 8.85% (active).

In the case of `C/C(=C(/c1ccc(O)cc1)c1ccc(OCCN2CCCCCC2)cc1)c1ccccc1`, the growth in test [1] is -20.7% (active); in test [2], -8.88% (active); in test [3], 71.2%; in test [4], 64.3%; in [5], 41.2%; in test [6], 44.1%. Besides, the growth is 58.4% in [7]; 56.9% in test [8]; 5.39% (active) in test [9]; 59% in [10]; 57.2% in test [11]; 29.4% in test [12]. Also, the growth in test [13] was 92.6%; in test [14], 58.7%; in test [15], 39.2%; in test [16], 74.6%; in test [17], 60%.

As to `COc1ccc(-c2nc(SCC(C)C)nc(N/N=C\c3cccc([N+](=O)[O-])c3)c2C#N)cc1`, the growth in test [1] was 46.3%; in [2], 49.9%; in test [3], -11.2% (active); in test [4], 38.6%; in test [5], 13%; in [6], 55.2%. Moreover, the growth in [7] is 68.3%; in test [8], 75.6%; in test [20], 77.7%; in test [18], 86.2%; in test [10], 47.7%; in test [11], 43.3%. Further, the growth in test [12] was -36.4% (active); in test [13] it was 91.4%; in [14], 8.66% (active); in [15] it was 31.8%; in [16], 47.6%; in test [17], 80.9%. The growth in test [19] was 75.1%.

With `Fc1ccc(-c2cc3nc(C(Cl)Cl)nc(-c4cccs4)n3n2)cc1`, the growth is 15.9% in test [1]; 4.52% (active) in test [2]; 69.8% in test [3]; 9.61% (active) in [4]; -3.12% (active) in test [5]; 1.42% (active) in [6]. The growth in test [7] is 92%; in [8], 45.8%; in [9] it was 94.8%; in test [18], 87.7%; in test [10] it was 6.21% (active); in [11], 64.5%. Moreover, the growth is 40.6% in test [12]; 7.64% (active) in [13]; -19.9% (active) in test [14]; -20.4% (active) in test [15]; -20.7% (active) in test [16]; 86% in test [17]. The growth in test [19] is 65.4%.

`COc1ccc(-c2nc(SCCC(C)C)nc(N/N=C\c3ccc(O)cc3)c2C#N)cc1`: the growth in [1] was 28.2%; in test [2], 107%; in [3] it was 77.2%; in [4], 60.1%; in [5], 29.4%; in test [6], 72.4%. Moreover, the growth in test [7] was 89.2%; in test [8], 93.9%; in test [20] it was 95%; in test [18], 104%; in test [10], 93.1%; in test [11] it was 67.6%. In addition, the growth was 76.8% in [12]; 60.9% in [14]; 78% in test [15]; 92.5% in test [16]; 54.7% in [17]; 64.5% in [19].

In the case of `O=C(Nc1ccc(F)cc1)c1cc(-c2ccc(F)cc2F)ccc1O`, the growth in [1] was 11.4%; in test [2], 101%; in test [3] it was 7.01% (active); in [4] it was 8.06% (active); in test [5], 6.63% (active); in [6], 5.81% (active). The growth in [7] is -63.9% (active); in [9], 4.96% (active); in test [20] it was 21.9%; in test [18] it was -8.37% (active); in test [10] it was 30.5%; in test [11], 3.57% (active). Moreover, the growth was -8.25% (active) in test [12]; 13.1% in [13]; 9.87% (active) in test [14]; -0.83% (active) in [15]; -28.7% (active) in test [16]; 17.8% in test [17]. Also, in [19], the growth was 13.9%.

Take `CCOC(=O)C1=C(C)Nc2nnc(Nc3ccccc3)n2C1c1ccccc1` (stereo not drawn): the growth was 58.1% in test [1]; 79.4% in test [2]; 70.5% in test [3]; 81.6% in test [4]; 45.4% in test [5]; 73.5% in test [6]. The growth in test [7] was 89.9%; in test [8] it was 75.3%; in [20], 89.9%; in test [18] it was 99.7%; in [10], 69%; in [12], 69.5%. For the same compound, the growth is 81.8% in test [13], 14.7% in test [14], 69% in test [15] and 69.5% in test [17].
